Hits are enriched below; roughly 3% of the tested compounds scored in any of these assays.
Tau ThT inhib: blocks human tau fibril formation measured by thioflavin T | P10636 | recombinant tau K18 P301L, heparin-induced fibrillization, ThT fluorescence | Potency, µM (series often up to 57.4 µM), inactives show top-dose activity, negative = inhibition, hits mostly inhibitors | actives 2.1% (n = 270,000) | AID 1460; also: nearly all actives have a fitted effect of over 55% in size
Target sequence (P10636 561-689 P618L limits assumed): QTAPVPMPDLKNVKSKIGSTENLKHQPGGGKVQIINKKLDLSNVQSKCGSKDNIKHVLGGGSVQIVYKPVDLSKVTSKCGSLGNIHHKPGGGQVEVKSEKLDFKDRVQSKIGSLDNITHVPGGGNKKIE
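Aggregation was driven by heparin (20 uM final) acting on recombinant tau […] bearing P301L in 100 mM sodium acetate pH 7; fibrils were detected with Thioflavin T.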
Tau FP inhib: tau fibrillization inhibition (FP) | AID 1468 | Potency, µM (highest dose often 57.7 µM), for the others: top-dose activity, negative = inhibition, most hits filed as inhibitors | actives 0.39% (n = 280,000) | P10636 | K18 P301L tau heparin fibrillization, Alexa594 FP, 6 h; also: nearly all actives have a fitted effect of over 55% in size
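FP of Alexa 594-tau after heparin (20 uM) induction. Substrate: human K18 P301L, 15 uM unlabeled, 0.24 uM labeled. Buffer 100 mM sodium acetate pH 7. 6 hr, 37 C.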
Tau fluor cs: counter-screen for tau fibril formation inhibitors. tau K18 P301L (four-repeat tau fragment) Alexa594 fluorescence, heparin fibrillization. Potency, µM (doses to about 57.7 µM), inactives show at the top dose activity change, negative = decrease. actives 0.93% (n = 280,000). AID 1463; also: nearly all actives have a fitted effect of over 55% in size
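Human K18 P301L tau (15 uM unlabeled plus 0.24 uM Alexa 594-labeled, final) in 100 mM sodium acetate pH 7 was mixed with compound and 20 uM heparin and incubated 6 hr at 37 C.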
TR SRC2 fluor cs: counter-screen for TRb-SRC2 inhibitors: fluorescence interference. TRb/SRC2 Texas Red total fluorescence interference. Potency, µM (titrated, usually from 106 µM), for the others: at the highest dose fluorescence change, negative = quenching. actives 0.29% (n = 280,000). AID 1479; active = well fitted curve in either direction with a large enough effect; inconclusive = small, poorly fitted or top-dose-only effect
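Human TRβ ligand-binding domain (0.6 uM) and Texas Red SRC2 peptide (20 nM) in Tris buffer with 1 uM T3 and 5% DMSO were incubated with pinned compound for 5 hr at ambient temperature. Total fluorescence was computed as S + 2P (555/632 nm).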
TRb SRC2 PPI: inhibitors of human thyroid hormone receptor beta-SRC2 interaction; TRbeta-SRC2 peptide binding, fluorescence polarization; receptor liganded with 1 µM T3; Potency, µM (top dose mostly 106 µM), for inactives: at the top dose activity change, negative = inhibition, most hits filed as inhibitors; actives 0.065% (n = 280,000);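 also: plate controls were bound peptide for no effect and peptide without receptor for full effect; nearly all actives have a fitted effect of over 50% in size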
Target sequence (P10828 whole entry, looked up): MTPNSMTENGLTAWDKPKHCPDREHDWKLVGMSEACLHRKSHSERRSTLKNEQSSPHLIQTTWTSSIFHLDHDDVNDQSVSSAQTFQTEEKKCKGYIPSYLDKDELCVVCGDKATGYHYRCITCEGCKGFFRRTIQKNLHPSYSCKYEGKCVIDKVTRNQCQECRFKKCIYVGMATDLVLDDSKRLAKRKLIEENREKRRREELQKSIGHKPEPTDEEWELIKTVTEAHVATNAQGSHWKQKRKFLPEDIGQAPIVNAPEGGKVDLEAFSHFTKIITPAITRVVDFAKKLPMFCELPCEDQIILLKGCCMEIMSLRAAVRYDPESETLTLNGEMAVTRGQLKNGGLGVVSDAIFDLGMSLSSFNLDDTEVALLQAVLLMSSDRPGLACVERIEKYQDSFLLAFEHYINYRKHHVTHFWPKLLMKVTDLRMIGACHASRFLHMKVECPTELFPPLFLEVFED
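TRb LBD 0.6 uM + Texas Red SRC2 peptide 20 nM, 1 uM T3, Tris buffer w/ 5% DMSO; compound pinned, 5 h RT; FP read ex 555/em 632; normalized to unbound and bound controls.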
An asterisk follows results filed as active; ? = inconclusive; . = no result shown; [ ] = another dose, or the depositor's remark. Unless noted, calls follow the shape of the dose curve; as a rule, active = well fitted curve in the direction sought with a large enough effect; inconclusive = small, poorly fitted or top-dose-only effect, or another doubt; inactive = no such curve, though single readings can be large; an effect the other way counts as inactive or inconclusive. Unless noted, % is scaled to controls: 0 for no effect and ±100 for the full control effect; potency is read from the fitted curve at half-maximal effect.

SMILES | Tau ThT inhib | Tau FP inhib | Tau fluor cs | TR SRC2 fluor cs | TRb SRC2 PPI
COc1cccc(Nc2sc(C(=O)c3ccc(Cl)cc3)c(N)c2C(=O)NCc2ccc(C)cc2)c1 | ? | 7.4% | ? | 2.8% | 8.6%
COCCn1c(C)cc(O)c(C(c2ccccc2)N2CCN(c3ccccc3F)CC2)c1=O (configuration not stated) | ? | -14.2% | -5.7% | 0.1% | 7.4%
CCOc1ccc(NC(=O)Nc2ccc3snnc3c2)cc1 | -6.5% | ? | 5.01µM*[quencher] | -3.2% | -4.5%
CCOC(=O)c1c(C)oc2nc(C)nc(NCCCN3CCN(c4cccc(C)c4)C(C)C3)c12 (configuration not stated) | ? | 2.1% | -5.1% | 44.7µM*[quencher] | -9.5%
CN1CCc2c(sc3c2C(=O)NC(c2ccc(-c4cccc(Cl)c4)o2)N3)C1 (configuration not stated) | 2.24µM* | ? | -14.5% | 9.7% | 1.3%
CCOC(=O)C1CCN(C(=O)Cn2ncc3c([nH]c4ccc(C)cc43)c2=O)CC1 | -3.5% | -5.1% | -7.4% | 0.2% | -1.1%
CC1CCCN(Cc2nc3c(c(=O)n(C)c(=O)n3C)n2Cc2ccc(Cl)cc2Cl)C1 (configuration not stated) | 5.2% | 0.1% | 0.5% | -0.2% | -6.6%
COc1cccc(NC(=O)/C=C/c2ccc([N+](=O)[O-])cc2)c1 | . | 2.9% | -45.2% | -1.4% | 4.0%
COc1ccc(C(=O)c2sc(Nc3ccccc3)c(C(=O)Nc3ccc(OC)c(OC)c3)c2N)cc1 | 15.8µM* | ? | 15.8µM*[quencher] | -2.0% | 1.7%
CC(=O)NNc1nc(-c2ccc(NC(C)=O)cc2)cs1 | -0.6% | -2.9% | -5.6% | 0.9% | 2.4%
COc1ccc(OC2C=CC(c3ccccc3)OC2CO)c(C(C)(C)C)c1 (configuration not stated) | -9.9%[11.5 µM] | -0.5%[11.6 µM] | -19.8%[11.6 µM] | -1.9%[11.2 µM] | -3.6%[11.2 µM]
CCOC(=O)c1cccc(NC(=O)c2cncc(Br)c2)c1 | -1.8% | 0.6% | -1.3% | 1.3% | -0.6%
COc1ccc(N=C2SCC(c3ccc([N+](=O)[O-])cc3)=NN2CCO)cc1 | 11.2µM* | 13.8% | ? | -4.0% | 7.7%
CCN1/C(=C2/OC(=S)N(C)C2=O)Sc2ccccc21 | -10.0% | 5.2% | -4.3% | -2.3% | 2.3%
CC(=O)n1cc(N(C(=O)CCl)c2ccc(Cl)cc2)c2ccccc21 | 28.2µM* | -6.7% | -18.7% | -2.3% | 0.2%
CC1=NN(c2ccccc2)C(=O)/C1=C/c1c(O)n(-c2ccc(F)c(Cl)c2)[nH]c1=O | 5.01µM* | ? | ? | ? | 7.3%
N#Cc1c[nH]n2c(NC3CCCCC3)c(-c3cccc(Cl)c3)nc12 | -0.6% | -2.3% | -2.8% | 1.4% | -4.2%
CC(=O)Oc1cc(-c2coc3cc(OC(C)=O)c(OC(C)=O)c(OC(C)=O)c3c2=O)cc(OC(C)=O)c1OC(C)=O | 3.55µM* | 8.91µM* | ? | -6.8% | -1.2%
O=C(CCc1ccc(S(=O)(=O)NCCc2ccccc2)cc1)Nc1ccc2c(c1)OCO2 | ? | ? | ? | 0.9% | 8.1%
N#CC1=C(N)NC(SCC(=O)c2ccc(Br)cc2)=C(C#N)C12CCCCC2 | ? | ? | 12.6µM*[quencher] | -2.7% | 4.8%
Cc1cc2c(cc1NS(=O)(=O)c1cccc(C#N)c1)n(C)c(=O)c(=O)n2C | -8.9% | -2.6% | -2.1% | 0.5% | -2.1%
O=C(NC1CC1)c1sc2cc([N+](=O)[O-])ccc2c1Cl | ? | 4.9% | -14.8% | 5.1% | 1.4%
CCOc1ccc(-c2nonc2NC(=O)c2oc3ccc(F)cc3c2C)cc1 | 7.4% | -11.2% | -14.0% | 0.794µM*[quencher] | -16.2%
O=C(NNc1nc2c(F)cccc2s1)c1cc(=O)c2ccccc2o1 | 5.01µM* | -9.5% | ? | -7.9% | 12.6%
C=CCNc1nc(-c2ccc([N+](=O)[O-])cc2)cs1 | 7.08µM* | 18.9% | -19.9% | -2.2% | 1.6%
SMILES | Tau ThT inhib | Tau FP inhib | Tau fluor cs | TR SRC2 fluor cs | TRb SRC2 PPI
CCOC(=O)C1(C)/C(=N/Nc2ccccc2Cl)C(=O)C(=O)N1c1ccccc1 (configuration not stated) | 14.1µM* | -14.2% | -29.3% | -8.0% | -0.9%
COc1ccc(C(=O)CSC2=C(C#N)C3(CCCCC3)C(C#N)=C(N)N2)cc1 | -12.1% | 8.3% | ? | 0.6% | 3.6%
COc1ccc(C(=O)Oc2ccc(C3NC(=O)c4c(sc5c4CCN(C)C5)N3)cc2OC)cc1 (configuration not stated) | 3.98µM* | ? | -27.4% | ? | -7.3%
Cc1nc2sc(C#N)c(N)c2c2c1CCCC2 | -8.6% | -4.9% | -9.9% | -2.5% | -4.1%
CC(C)c1ccc(NC(=O)CCS(=O)(=O)c2ccc(Br)s2)cc1 | -5.7% | -0.5% | -28.8% | 28.2µM*[quencher] | ?
Cn1c2c(c(=O)n(C)c1=O)[C@@]1(C(=O)Nc3ccccc31)C(C#N)=C(N)O2 | 14.1µM* | ? | -23.1% | 2.1% | -3.4%
CCN(CC)c1ccc(NC(=O)/C=C\c2ccccc2Cl)cc1 | 3.98µM* | 22.8% | 8.91µM*[quencher] | -2.4% | 2.1%
O=C(Nc1ccc(N2CCN(C(=O)c3ccc(Cl)cc3)CC2)cc1)c1ccc(Br)o1 | ? | 14.0% | ? | 2.0% | 8.8%
COC(=O)c1cnn(-c2nc(OC)cc(OC)n2)c1C | -0.5% | 0.6% | 6.4% | 1.4% | 2.2%
CC(C)(C)c1ccc(C(=O)CCCSC2=C(C#N)C(c3ccco3)C3=C(CCCC3=O)N2)cc1 (configuration not stated) | -15.4% | -15.8% | -13.9% | -1.8% | -0.6%
CCC(=C(CC)c1ccc(O)cc1)c1ccc(O)cc1 | . | . | . | -8.3%[53 µM] | 1.7%[53 µM]
Cc1ccc(-c2cc3ncc4c(n3n2)-c2cc(F)ccc2OC4)cc1 | 3.2% | -4.8% | -7.0% | 25.1µM*[quencher] | -5.5%
CCOC(=O)N/N=C1/C[C@@H](O)[C@@H](O)[C@@H]2[C@@H]3C(=O)N([C@@H](C)c4ccccc4)C(=O)[C@H]3CC[C@H]12 | -7.6%[11.5 µM] | 0.8%[11.6 µM] | -8.7%[11.6 µM] | 1.3%[11.2 µM] | -5.2%[11.2 µM]
N#Cc1c(-n2ncnc2-c2ccc(Br)cc2)sc2c1CCCCC2 | ? | -2.0% | -6.6% | 0.3% | -7.0%
COc1ccc(/C=C/C(=O)Nc2nc3n(n2)C(c2ccccc2)C=C(c2ccccc2)N3)cc1 (configuration not stated) | -16.9% | -9.6% | -13.8% | -4.8% | 7.1%
CC(=O)C1=C(O)C(=O)N(C)C1c1ccccc1[N+](=O)[O-] (configuration not stated) | 15.8µM* | ? | -14.0% | -5.0% | -2.8%
COC(=O)CCc1sc(Nc2ccc(OC)cc2)nc1-c1ccc(OC)cc1 | ? | 10.5% | 17.8µM*[quencher] | -20.6% | 2.7%
O=C(O)c1cc(O)c2c(c1)C(=O)c1cc(O)cc(O)c1C2=O | 7.08µM* | -6.1% | ? | -9.7% | 1.8%
O=c1c2cnn(-c3ccc(F)cc3)c2ncn1Cc1cccc(Cl)c1 | 2.2% | -10.5% | -9.8% | -0.2% | 5.9%
